Reference: PubChem BioAssay AID1159580 (chemical genetic matrix, 2015)
Among all 5,500 compounds or so, about 2,000 (36%) were called active. Inconclusive results (about 18%) are left out. This is one part of the list. Unmarked numbers belong to inactive results. No stated cut-off is given here; in the data, active means normalized growth mostly below about 0.91 (no sharp cut-off); inconclusive means no clear call, values can overlap the other calls; inactive means mostly above about 0.92.

Test: chemical genetic growth profiling, strain panel (AID 1159580);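 further: tested at 20 µM; growth read once vehicle control cultures reached saturation at 30 °C; 1 = growth at the plate median or of vehicle wells; lower values mean less growth of the strain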
Conditions: S. cerevisiae deletion strains, growth OD

CC[C@H](C)C(=O)O[C@H]1CCC=C2C=C[C@H](C)C(CCC3C[C@@H](O)CC(=O)O3)[C@H]21 (some centres undefined)
normalized growth (locus YJL187C, strain SWE1 (second series), active compounds read low): 0.994
normalized growth (locus YJL187C, strain SWE1, active compounds read low): 1
normalized growth (locus YJR043C, strain POL32, active compounds read low): 0.978
normalized growth (locus YKL009W, strain mrt4, active compounds read low): 0.864 (active)
normalized growth (locus YKL068W, active compounds read low): 0.987
normalized growth (locus YKL085W, strain MDH1 (second series), active compounds read low): 0.966
normalized growth (locus YKL085W, strain MDH1, active compounds read low): 0.966
normalized growth (locus YKL160W, strain elf1, active compounds read low): 1.01
normalized growth (locus YKL190W, strain CNB1, active compounds read low): 0.993
normalized growth (locus YKR001C, strain vps1, active compounds read low): 0.973
normalized growth (locus YKR026C, strain gcn3, active compounds read low): 0.981
normalized growth (locus YKR091W, strain srl3, active compounds read low): 1
normalized growth (locus YLL001W, strain dnm1, active compounds read low): 1.01
normalized growth (locus YLL026W, active compounds read low): 1.01
normalized growth (locus YLL041C, strain sdh2, active compounds read low): 1
normalized growth (locus YLR027C, strain aat2, active compounds read low): 1.01
normalized growth (locus YLR039C, strain RIC1, active compounds read low): 1.15
normalized growth (locus YLR058C, strain SHM2, active compounds read low): 0.989
normalized growth (locus YLR102C, strain apc9, active compounds read low): 0.973
normalized growth (locus YLR221C, strain rsa3, active compounds read low): 1.02
normalized growth (locus YLR258W, strain gsy2, active compounds read low): 1.01
normalized growth (locus YLR262C, strain YPT6 (second series), active compounds read low): 1.22 [resistant] (active)
normalized growth (locus YLR262C, strain YPT6, active compounds read low): 1.07
normalized growth (locus YLR268W, strain sec22, active compounds read low): 0.954
normalized growth (locus YLR320W, strain mms22, active compounds read low): 1.02
normalized growth (locus YLR330W, strain CHS5, active compounds read low): 0.991
normalized growth (locus YLR342W, strain FKS1 (second series), active compounds read low): 1.03
normalized growth (locus YLR342W, strain FKS1, active compounds read low): 1.01
normalized growth (locus YLR357W, strain rsc2, active compounds read low): 1.01
normalized growth (locus YLR370C, strain arc18, active compounds read low): 1
normalized growth (locus YLR371W, strain rom2, active compounds read low): 0.955
normalized growth (locus YLR384C, strain iki3, active compounds read low): 1.01
normalized growth (locus YLR418C, strain cdc73, active compounds read low): 1
normalized growth (locus YML016C, strain PPZ1, active compounds read low): 0.999
normalized growth (locus YML032C, strain rad52, active compounds read low): 1.03
normalized growth (locus YML120C, strain ndi1, active compounds read low): 1.02
normalized growth (locus YML124C, strain tub3, active compounds read low): 0.983
normalized growth (locus YMR058W, strain fet3, active compounds read low): 1.01
normalized growth (locus YMR078C, strain ctf18, active compounds read low): 0.997
normalized growth (locus YMR125W, strain sto1, active compounds read low): 1.02
normalized growth (locus YMR129W, active compounds read low): 1
normalized growth (locus YMR205C, strain PFK2, active compounds read low): 1.01
normalized growth (locus YMR223W, strain ubp8, active compounds read low): 0.995
normalized growth (locus YMR231W, strain pep5, active compounds read low): 0.996
normalized growth (locus YMR307W, strain GAS1, active compounds read low): 1.07
normalized growth (locus YNL067W, strain RPL9B, active compounds read low): 1
normalized growth (locus YNL071W, strain lat1, active compounds read low): 1
normalized growth (locus YNL209W, strain ssb2, active compounds read low): 1.02
normalized growth (locus YNL233W, strain BNI4, active compounds read low): 1.01
normalized growth (locus YNL248C, strain rpa49, active compounds read low): 1.02
normalized growth (locus YNL250W, strain rad50, active compounds read low): 0.977
normalized growth (locus YNL271C, strain bni1, active compounds read low): 0.977
normalized growth (locus YNL298W, strain CLA4, active compounds read low): 0.968
normalized growth (locus YNL307C, strain MCK1, active compounds read low): 0.978
normalized growth (locus YNL322C, strain KRE1 (second series), active compounds read low): 1.01
normalized growth (locus YNL322C, strain KRE1, active compounds read low): 0.989
normalized growth (locus YNR049C, strain mso1, active compounds read low): 1.01
normalized growth (locus YNR052C, strain pop2, active compounds read low): 0.966
normalized growth (locus YOL012C, strain htz1): 0.865
normalized growth (locus YOL147C, strain pex11, active compounds read low): 0.994
normalized growth (locus YOR001W, strain rrp6, active compounds read low): 1.01
normalized growth (locus YOR061W, strain CKA2, active compounds read low): 0.985
normalized growth (locus YOR069W, strain VPS5, active compounds read low): 0.981
normalized growth (locus YOR070C, strain gyp1, active compounds read low): 1.02
normalized growth (locus YOR080W, strain dia2, active compounds read low): 1
normalized growth (locus YOR083W, strain WHI5, active compounds read low): 1.01
normalized growth (locus YOR106W, strain vam3, active compounds read low): 1.04
normalized growth (locus YOR136W, strain idh2, active compounds read low): 0.977
normalized growth (locus YOR144C, strain elg1, active compounds read low): 0.977
normalized growth (locus YOR184W, strain ser1, active compounds read low): 0.957
normalized growth (locus YOR265W, strain rbl2, active compounds read low): 1
normalized growth (locus YOR270C, strain vph1, active compounds read low): 0.999
normalized growth (locus YOR290C, strain snf2, active compounds read low): 0.991
normalized growth (locus YOR316C, strain cot1, active compounds read low): 0.983
normalized growth (locus YPL051W, strain arl3, active compounds read low): 1.02
normalized growth (locus YPL078C, strain atp4, active compounds read low): 1.01
normalized growth (locus YPL106C, strain sse1, active compounds read low): 1.06
normalized growth (locus YPL240C, strain hsp82, active compounds read low): 1.01
normalized growth (locus YPL241C, strain CIN2, active compounds read low): 0.981
normalized growth (locus YPR119W, strain clb2, active compounds read low): 0.979
normalized growth (locus YPR141C, strain kar3, active compounds read low): 0.963
normalized growth (locus YPR163C, strain tif3, active compounds read low): 0.992
normalized growth (locus YPR167C, strain met16, active compounds read low): 1
normalized growth (strain wtn01, active compounds read low): 0.935
